Results taken from PubChem BioAssay.
Activity calls are given as the source filed them. Unless noted, no rule for the calls is given here.

Legend:
[1] = system: Wnt5a (protein binding on small-molecule microarray); test: small molecules binding Wnt5a protein – biophysical, small-molecule microarray, 635/667 nm fluorescence, primary screen (AID 1142); settings: 635 nm fluorescence, higher = more signal;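 also: fluorescence read at 667 nm with signal to noise per printed feature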
[2] = ATP-based viability of Huh7 replicon cells – cell-based, CellTiter-Glo luminescence, basal, 48 h, cytotoxicity control for HCV replication inhibitor project, primary screen (AID 1143); settings: higher = more signal, called active from +8 up or from −8 down;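 also: Huh7 hepatoma cells carrying a hepatitis C replication reporter with no stimulus; test concentration not given here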
[3] = Pseudomonas biofilm growth suppression – PAO1 strain, BacTiter-Glo luminescence, LB-PBS, primary screen (AID 1144); settings: P. aeruginosa PAO1 biofilm, 12 h, higher = more signal
[4] = basal CRE-LacZ reporter activity in PC12 – cell-based, unstimulated, primary screen (AID 1145); settings: no forskolin, luminescence, 4.5 h, higher = more signal, called active from +8 up or from −8 down
[5] = forskolin-driven CRE-LacZ activity in PC12 – cell-based, CRE-LacZ reporter, forskolin-stimulated, primary screen (AID 1146); settings: luminescence, 4.5 h, higher = more signal, called active from +8 up or from −8 down;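 also: PC12 cells with 6xCRE LacZ reporter stimulated by forskolin 10 µM; beta-galactosidase reporter signal reflecting CREB driven transcription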
[6] = target: Streptavidin (Streptomyces avidinii) (UniProt P22629); test: compounds binding control protein streptavidin – biophysical, small-molecule microarray, 635/667 nm fluorescence, artefact control for SMM compound annotation, primary screen (AID 1147); settings: higher = more signal;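 also: signal reflects streptavidin binding to arrayed compounds as a control protein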
Chain of Streptavidin (Streptomyces avidinii) (P22629 whole entry, looked up): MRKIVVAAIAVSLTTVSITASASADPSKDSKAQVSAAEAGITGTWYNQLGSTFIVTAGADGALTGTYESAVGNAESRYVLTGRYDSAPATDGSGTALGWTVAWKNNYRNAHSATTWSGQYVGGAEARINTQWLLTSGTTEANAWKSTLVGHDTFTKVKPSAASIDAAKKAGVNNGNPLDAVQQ

[7] = probe aInhba binding on compound microarray – biochemical, small-molecule microarray, 635/667 nm fluorescence, primary screen (AID 1148); settings: higher = more signal;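 also: score merges 667nm spot fluorescence with signal-to-noise for antibody binding to printed compounds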
Torsin-1A (Homo sapiens) [8] = target: Torsin-1A (Homo sapiens) (UniProt O14656); test: TOR1A wild-type binding on microarray – cell lysate, small-molecule microarray, lysate, 635/667 nm, primary screen (AID 1149); settings: COS7 hTOR1A-WT lysate, 635 nm fluorescence, higher = more signal
Chain of Torsin-1A (Homo sapiens) (O14656 whole entry, looked up): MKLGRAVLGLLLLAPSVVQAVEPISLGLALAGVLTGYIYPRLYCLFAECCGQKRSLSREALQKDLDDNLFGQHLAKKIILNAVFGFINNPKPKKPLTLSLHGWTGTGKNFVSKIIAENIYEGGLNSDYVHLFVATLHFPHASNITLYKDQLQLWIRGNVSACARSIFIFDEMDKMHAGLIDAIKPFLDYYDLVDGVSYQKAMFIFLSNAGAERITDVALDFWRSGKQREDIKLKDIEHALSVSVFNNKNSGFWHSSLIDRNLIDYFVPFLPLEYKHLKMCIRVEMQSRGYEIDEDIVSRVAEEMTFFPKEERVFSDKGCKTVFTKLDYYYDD

Torsin-1A (Homo sapiens) [9] = target: Torsin-1A (Homo sapiens) (UniProt O14656); test: torsin A mutant lysate binding on microarrays – cell lysate, small-molecule microarray, COS7 lysate, 635/667 nm fluorescence, primary screen (AID 1150); settings: COS7 hTOR1A mutant lysate, 635 nm fluorescence, higher = more signal;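 also: score pools 667 nm emission and signal to noise measuring lysate protein binding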
[10] = system: Sonic hedgehog protein (Shh); test: Sonic hedgehog microarray binding compounds – biochemical, small-molecule microarray, 635/667 nm fluorescence, primary screen (AID 1151); settings: 635 nm fluorescence, higher = more signal;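 also: Shh protein binding to compounds spotted on small-molecule microarray slides; score combines spot fluorescence intensity with signal-to-noise across triplicate slides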
[11] = optical density shifts of acrAB sulA E. coli – strain DRC41, OD650, 48 h, E. coli filamentation inducer project, primary screen (AID 1152); settings: higher = more signal, called active from +8 up or from −8 down;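 also: E. coli MC1000 strain DRC41 lacking acrAB efflux pump and sulA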
[12] = probe aLefty1 binding on compound microarray – biochemical, small-molecule microarray, 635/667 nm fluorescence, primary screen (AID 1153); settings: higher = more signal;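 also: score merges spot fluorescence with signal-to-noise ratio from the scanned slide images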
[13] = plasmodial surface anion channel blockers, osmotic lysis – cell-based, P. falciparum Indochina, OD700, 1 h, primary screen (AID 1154); settings: P. falciparum Indochina infected RBC osmotic lysis, higher = more signal, called active from +8 up or from −8 down
[14] = plasmodial surface anion channel blockers, osmotic lysis – cell-based, P. falciparum Indochina, OD700, 2 h, primary screen (AID 1155);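 also: lysis reports solute entry through the parasite surface anion channel PSAC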; settings: P. falciparum Indochina infected erythrocytes, higher = more signal, called active from +8 up or from −8 down
[15] = changes in parasitized red cell lysis, either direction – P. falciparum Indochina, OD700, 3 h, PSAC antagonist project, primary screen (AID 1156); settings: P. falciparum-infected erythrocytes, osmotic lysis, higher = more signal, called active from +8 up or from −8 down
[16] = plasmodial surface anion channel blockers, osmotic lysis – cell-based, P. falciparum Indochina, OD700, 18 h, primary screen (AID 1157); settings: P. falciparum Indochina infected erythrocytes, osmotic lysis OD700, 18 h; higher = more signal, called active from +8 up or from −8 down
[17] = S6 kinase pathway phospho-S6 level changes – cell-based, A549, cytoblot, luminescence, serum-stimulated, primary screen (AID 1158); settings: 5 h, higher = more signal;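 also: serum-stimulated A549 lung adenocarcinoma cells; signal is phosphorylated S6 detected by cytoblot immunostaining with HRP secondary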
[18] = target: NADPH oxidase 2 (Homo sapiens) (UniProt P04839); test: compounds shifting NOX2 Amplex Red fluorescence – cell-based, HEK293-NOX2, PMA-stimulated, NOX inhibitor project, primary screen (AID 1159); settings: 45 min, higher = more signal, called active from +8 up or from −8 down; also: test concentration not given here
Chain of NADPH oxidase 2 (Homo sapiens) (P04839 whole entry, looked up): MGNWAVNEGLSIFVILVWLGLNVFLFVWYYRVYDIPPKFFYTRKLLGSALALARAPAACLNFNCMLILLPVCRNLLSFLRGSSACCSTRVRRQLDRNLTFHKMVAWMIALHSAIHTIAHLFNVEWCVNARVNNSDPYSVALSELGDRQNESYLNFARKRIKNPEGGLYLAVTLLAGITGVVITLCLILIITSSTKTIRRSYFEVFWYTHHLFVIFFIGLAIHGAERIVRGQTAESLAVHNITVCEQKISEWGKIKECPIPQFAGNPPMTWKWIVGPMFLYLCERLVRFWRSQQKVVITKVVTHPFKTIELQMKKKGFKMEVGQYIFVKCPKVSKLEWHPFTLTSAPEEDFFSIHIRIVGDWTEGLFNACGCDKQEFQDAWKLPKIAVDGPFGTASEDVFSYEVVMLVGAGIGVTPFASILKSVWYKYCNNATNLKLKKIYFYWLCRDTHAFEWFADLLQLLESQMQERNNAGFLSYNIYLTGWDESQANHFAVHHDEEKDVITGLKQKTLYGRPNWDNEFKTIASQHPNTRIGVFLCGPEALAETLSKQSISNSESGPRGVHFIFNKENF

[19] = target: NADPH oxidase 4 (Homo sapiens) (UniProt Q9NPH5); test: compounds shifting NOX4 Amplex Red fluorescence – cell-based, HEK293-NOX4, tetracycline-induced, NOX inhibitor project, primary screen (AID 1160); settings: HEK293-NOX4, Amplex Red H2O2 fluorescence, 45 min; higher = more signal, called active from +8 up or from −8 down
Chain of NADPH oxidase 4 (Homo sapiens) (Q9NPH5 whole entry, looked up): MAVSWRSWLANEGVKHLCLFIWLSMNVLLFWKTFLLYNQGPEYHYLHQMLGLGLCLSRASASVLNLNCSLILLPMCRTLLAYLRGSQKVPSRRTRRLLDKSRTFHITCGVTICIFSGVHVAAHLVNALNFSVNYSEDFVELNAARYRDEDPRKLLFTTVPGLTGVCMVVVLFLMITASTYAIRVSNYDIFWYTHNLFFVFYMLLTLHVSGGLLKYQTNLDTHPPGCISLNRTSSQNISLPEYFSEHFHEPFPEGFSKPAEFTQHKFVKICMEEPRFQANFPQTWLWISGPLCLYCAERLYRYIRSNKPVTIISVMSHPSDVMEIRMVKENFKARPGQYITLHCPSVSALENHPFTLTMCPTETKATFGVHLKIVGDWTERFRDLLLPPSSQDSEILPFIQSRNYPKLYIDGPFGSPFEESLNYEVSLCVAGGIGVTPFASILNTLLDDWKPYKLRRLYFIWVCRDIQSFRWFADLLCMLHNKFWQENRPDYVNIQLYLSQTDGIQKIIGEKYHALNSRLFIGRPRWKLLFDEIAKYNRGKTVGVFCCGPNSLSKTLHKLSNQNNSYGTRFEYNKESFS

[20] = target: NADPH oxidase 5 (Homo sapiens) (UniProt Q96PH1); test: compounds shifting NOX5 Amplex Red fluorescence – cell-based, HEK293-NOX5, NOX inhibitor project, primary screen (AID 1161); settings: HEK293-NOX5, ionomycin, 45 min, higher = more signal
Chain of NADPH oxidase 5 (Homo sapiens) (Q96PH1 whole entry, looked up): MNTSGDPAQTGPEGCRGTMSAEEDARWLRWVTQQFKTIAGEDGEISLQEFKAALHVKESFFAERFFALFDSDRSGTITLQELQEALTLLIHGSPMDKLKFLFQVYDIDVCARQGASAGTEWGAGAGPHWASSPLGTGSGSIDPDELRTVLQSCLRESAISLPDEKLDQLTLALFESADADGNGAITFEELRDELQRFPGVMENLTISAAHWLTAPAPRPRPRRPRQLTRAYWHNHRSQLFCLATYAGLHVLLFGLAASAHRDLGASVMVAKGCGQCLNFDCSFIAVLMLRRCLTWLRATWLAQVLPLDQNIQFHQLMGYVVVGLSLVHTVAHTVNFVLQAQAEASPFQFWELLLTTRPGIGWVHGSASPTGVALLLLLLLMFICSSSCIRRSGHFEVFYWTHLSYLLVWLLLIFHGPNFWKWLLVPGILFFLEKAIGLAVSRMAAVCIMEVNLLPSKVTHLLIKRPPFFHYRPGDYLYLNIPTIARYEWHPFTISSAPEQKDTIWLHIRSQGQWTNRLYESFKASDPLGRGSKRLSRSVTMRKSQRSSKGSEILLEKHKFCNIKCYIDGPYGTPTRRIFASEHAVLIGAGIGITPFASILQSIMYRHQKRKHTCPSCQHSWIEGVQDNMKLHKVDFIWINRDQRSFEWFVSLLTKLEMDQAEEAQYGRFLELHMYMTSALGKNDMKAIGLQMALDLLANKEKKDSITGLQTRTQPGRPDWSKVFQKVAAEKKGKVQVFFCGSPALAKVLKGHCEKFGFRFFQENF

| SMILES | composite z-score [1] | z-score [2] | z-score [3] | z-score [4] | z-score [5] | composite z-score [6] | composite z-score [7] | composite z-score (Torsin-1A (Homo sapiens) [8]) | composite z-score (Torsin-1A (Homo sapiens) [9]) | composite z-score [10] | z-score [11] | composite z-score [12] | z-score [13] | z-score [14] | z-score [15] | z-score [16] | z-score [17] | z-score [18] | z-score [19] | z-score [20] |
| --- | --- | --- | --- | --- | --- | --- | --- | --- | --- | --- | --- | --- | --- | --- | --- | --- | --- | --- | --- | --- |
| O=C1C2C=CC(C(O)c3cccc4ccccc34)N(Nc3ccccc3)C2C(=O)N1c1ccccc1 (stereo not given) | 0.336 | -1.3 (inactive) | -1.46 (inactive) | 0.429 (inactive) | -0.637 (inactive) | 0.595 | 0.0705 | 0.327 | 0.463 | 0.296 | -0.692 (inactive) | 0.528 | 8.49 (active) | 2.06 (inactive) | 0.214 (inactive) | 1.41 (inactive) | -0.594 | -0.627 (inactive) | -3.83 (inactive) | -3.17 |
| C[N+](C)(C)CCCCCCNC(=O)[C@@H]1C[C@@H]2C(=O)NCC(=O)N2[C@@H]1c1ccc(O)cc1 | 0.0508 | -0.0464 (inactive) | -0.404 (inactive) | -0.532 (inactive) | -0.828 (inactive) | 1.44 | -0.0933 | 0.319 | 0.523 | 2.16 | 0.109 (inactive) | 0.0984 | 0.451 (inactive) | -0.196 (inactive) | -1.53 (inactive) | -0.238 (inactive) | -0.727 | 0.823 (inactive) | 0.899 (inactive) | -0.757 |
| C/C=C/[C@@H](CCn1cc([C@H](O)c2ccccc2)nn1)[Si](C)(C)c1ccc(OC)cc1 | 0.303 | -3.67 (inactive) | 0.214 (inactive) | 3.3 (inactive) | 0.128 (inactive) | -0.514 | -0.253 | 0.154 | -0.575 | -0.0723 | 0.703 (inactive) | 0.121 | 5.3 (inactive) | 1.06 (inactive) | 2.04 (inactive) | 0.473 (inactive) | 0.201 | 0.257 (inactive) | -0.182 (inactive) | -2.21 |
| CCCCC(O)C1C=CC2C(=O)N(Cc3ccccc3)C(=O)C2N1n1cnnc1 (stereo not given) | 0.0687 | -4.01 (inactive) | -0.372 (inactive) | 0.519 (inactive) | -0.422 (inactive) | 0.416 | -0.0477 | 0.0569 | -0.459 | 0.22 | -1.18 (inactive) | 0.574 | 0.706 (inactive) | -1.16 (inactive) | 0.662 (inactive) | -1.85 (inactive) | 1.99 | -3.33 (inactive) | -2.04 (inactive) | -3.3 |
| COc1ccccc1CN1C(=O)c2ccccc2[C@@]2(Cc3ccccc3N(C3CC3)C2=O)[C@@H]1c1ccc(CO)cc1 | -0.507 | -0.0976 (inactive) | 1.13 (inactive) | 0.622 (inactive) | -0.148 (inactive) | -0.189 | -0.125 | -1.68 | -0.821 | -0.27 | -0.685 (inactive) | -0.235 | 0.162 (inactive) | -0.0183 (inactive) | -0.108 (inactive) | 0.23 (inactive) | -0.243 | -0.161 (inactive) | 0.394 (inactive) | 1.04 |
| COCCCNC(=O)[C@@]1(Cc2ccccc2N=[N+]=[N-])N=C(c2ccc(OCCCO)cc2)O[C@H]1c1ccccc1CN=[N+]=[N-] | 0.972 | -5.06 (inactive) | -0.389 (inactive) | 1.84 (inactive) | -1.75 (inactive) | 1.08 | 0.246 | 0.554 | 0.752 | -0.265 | 0.871 (inactive) | 0.152 | 24.8 (active) | 8.62 (active) | 2.41 (inactive) | 0.74 (inactive) | 2.17 | -2.73 (inactive) | 0.7 (inactive) | -1.16 |
| COC(=O)[C@@]1(Cc2ccc(OC)cc2)[C@H]2c3cc(C(=O)N(C)C)n(CCF)c3C[C@H]2CN1C(=O)c1ccccc1 | 0.17 | -2.15 (inactive) | 0.475 (inactive) | 1.35 (inactive) | -0.715 (inactive) | 2.2 | 0.515 | 0.3 | 0.541 | -0.379 | -0.55 (inactive) | 0.624 | 1.81 (inactive) | 0.847 (inactive) | 0.865 (inactive) | 1.06 (inactive) | -0.132 | 0.605 (inactive) | 2.58 (inactive) | 0.602 |
| OCCCC1=CC(c2cccs2)N(Cc2cccc(OC(F)(F)F)c2)CC1 (stereo not given) | -0.335 | -1.06 (inactive) | 0.839 (inactive) | 0.593 (inactive) | -0.368 (inactive) | -0.889 | -0.179 | 0.331 | -0.632 | 0.243 | -1.07 (inactive) | -0.0109 | 7.72 (inactive) | 1.33 (inactive) | -0.499 (inactive) | 1.07 (inactive) | -0.105 | -0.257 (inactive) | -1.27 (inactive) | -1.11 |
| COC(=O)C(CC#Cc1ccc2c(c1)[C@]1(C(=O)N2)[C@H](c2ccc(O)cc2)N2[C@H](c3ccccc3)[C@H](c3ccccc3)OC(=O)[C@H]2[C@@H]1C(N)=O)C(=O)OC | -0.206 | -1.94 (inactive) | -1.56 (inactive) | 0.212 (inactive) | -0.615 (inactive) | -1.42 | -0.153 | -1.15 | -0.491 | -0.907 | 2.05 (inactive) | -0.216 | 1.09 (inactive) | 1.58 (inactive) | 0.6 (inactive) | 1.3 (inactive) | 1.39 | 0.222 (inactive) | 0.356 (inactive) | -0.453 |
